In the library only some 4.2% were active in any assay of this set; here they are far more common.
PLK1 PBD inh: qHTS for Inhibitors of PLK1-PDB (polo-like kinase 1 - polo-box domain): Primary Screen; 2.8% of 360,000 active; Serine/threonine-protein kinase PLK1 (Homo sapiens), P53350; Potency, µM, without a hit: max response, negative = inhibition, actives largely listed as inhibitors; Plk1 PBD binding of FITC phosphopeptide, fluorescence polarization; further: series mostly up to about 57 µM; nearly all actives have a fitted effect of over 65% in size
VDR inhibitor: Inhibitors of the vitamin D receptor (VDR): qHTS. AID 504847, 2011. 0.93% of 400,000 active. Potency, µM, for inactives: max response, negative = inhibition, usual class: inhibitors. VDR-SRC2-3 peptide fluorescence polarization, 2 h
Target sequence (P11473 whole entry, looked up): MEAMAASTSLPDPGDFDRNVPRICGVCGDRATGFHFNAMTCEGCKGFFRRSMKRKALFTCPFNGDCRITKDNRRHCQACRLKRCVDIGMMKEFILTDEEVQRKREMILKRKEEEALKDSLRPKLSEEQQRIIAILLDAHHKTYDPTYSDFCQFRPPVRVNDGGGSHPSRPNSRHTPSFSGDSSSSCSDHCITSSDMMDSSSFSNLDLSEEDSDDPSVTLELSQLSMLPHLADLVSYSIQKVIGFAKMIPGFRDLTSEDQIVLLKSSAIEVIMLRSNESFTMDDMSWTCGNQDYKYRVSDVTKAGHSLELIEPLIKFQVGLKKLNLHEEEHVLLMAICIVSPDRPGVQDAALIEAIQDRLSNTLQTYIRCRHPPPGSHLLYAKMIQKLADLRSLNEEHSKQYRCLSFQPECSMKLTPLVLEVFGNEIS
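FP read-out; VDR + SRC2-3 coactivator peptide; 23 nl compound by pintool; 2 h RT incubation; reagents held at 4 deg C, protected from light.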
Sfp inh: qHTS Assay for Inhibitors of Bacillus subtilis Sfp phosphopantetheinyl transferase (PPTase); 4'-phosphopantetheinyl transferase ffp (Bacillus subtilis), Q9F4F7; Biochemical Sfp PPTase activity, qHTS; Potency, µM, for the others: largest response in the series, negative = inhibition, hits mostly inhibitors; 3.5% of 310,000 active; AID 1490, 2009;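 further: the enzyme is Sfp with the accession as filed and its product quenches rhodamine fluorescence; 0% = enzyme reaction without inhibitor and -100% = no enzyme wells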
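Reaction rates are the 30-min fluorescence difference (ex 525, em 598 nm) in wells containing 15 nM Sfp, 5 uM rhodamine-CoA and 12.5 uM BHQ-2-YbbR at pH 7.6 with 10 mM MgCl2.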
12-LOX inh: Primary qHTS assay for inhibitors of human arachidonate 12S-lipoxygenase (ALOX12): Round 2. purified 12hLO, xylenol orange hydroperoxide absorbance. AID 1671190, 2021. Potency, µM (highest dose often 108 µM), inactives show top-dose activity change, negative = inhibition, actives largely listed as inhibitors. 1.1% of 580,000 active
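Purified human 12hLO (150 nM final) in 25 mM Hepes, 0.01% Triton X-100, pH 7.0 was preincubated 15 min at room temperature with compound. Then 40 uM arachidonic acid was added, 30 min. Hydroperoxide was read by Fe-XO absorbance ratio 573/405 nm.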
An asterisk follows results filed as active; ? = inconclusive; / = no result given. The call rests on the fitted dose curve; in most records, active means well fitted curve in the direction sought with a large enough effect; inconclusive means small, poorly fitted or top-dose-only effect, or another doubt; inactive means no such curve, though single readings can be large; an effect the other way counts as inactive or inconclusive. Unless noted, on the % scale 0 is the no-effect control and ±100 the full control effect; potency means the concentration at half of the fitted maximal effect.

SMILES | PLK1 PBD inh | VDR inhibitor | Sfp inh | 12-LOX inh
CCc1ccc(NC(=O)c2ccc3c(c2)C(=O)N(Cc2ccco2)C3=O)cc1 | -25% | ? | 40µM* | ?
CCCCn1c(-c2nn(C)c(C)c2Cl)n[nH]c1=S | -15% | 1% | 8% | ?
C=CCn1c(C(CCC(C)C)CC(C)(C)O)n[nH]c1=S (stereo not given) | -3% | 12% | -8% | ?
CCN1CCN(CC(=O)Nc2ccc(C(C)=O)cc2)CC1 | -4% | 6% | ? | ?
CCCCNC(=O)C(CC)Sc1nc2sc(C(=O)OC)c(C)c2c(=O)n1N (stereo not given) | -16% | 5% | 50µM* | -14%
COC(=O)NC1CCC(NC(=O)OC)CC1 (stereo not given) | 27µM* | -12% | 4% | 7%
c1nc(N2CCNCC2)c2cc(-c3ccoc3)ccc2n1 | / | -29% | 0% | -16%
Cn1c(-c2ccccc2)c(CCO)c2ccccc21 | 27µM* | 14% | -22% | -13%
C(=N\N1CCN(c2ccccn2)CC1)/c1cccc2ccccc12 | 3% | 7% | ? | 68%
CCOC(=O)N1CCN(CC(=O)Nc2nc3ccccc3s2)CC1 | 10% | -1% | 3% | 5%
COC1=CC(=O)CC(C)C12Oc1cc(OC)cc(OC)c1C2=O (stereo not given) | -4% | 0% | 7% | 13%
CSc1ccccc1NC(=O)CSc1n[nH]c(C)c1[N+](=O)[O-] | ? | 4% | -26% | ?
O=C(O)/C=C/C(=O)Nc1ccccc1C(F)(F)F | / | / | / | -7%
CCCCCCC(=O)O | -16% | -6% | / | 1%
O=C(CSc1nc2ccccc2n1CCc1ccccc1)c1ccc(O)c(O)c1 | ? | -20% | 50µM* | 25µM*
CSCCC(NS(=O)(=O)c1ccc2c(c1)OCCO2)C(=O)N(C)Cc1ccc(C)cc1 (stereo not given) | 1% | -20% | 2% | -28%
COc1ccc(CN[C@H](C)c2onc(C)c2C(=O)O)cc1 | / | / | / | 28µM*
COc1ccc(N2CCN(c3ccnc4cc(Cl)ccc34)CC2)cc1 | -1% | -8% | 56µM* | -23%
COc1ccc(N2CCN(C(=O)CSc3ccccc3N)CC2)cc1 | 24µM* | -4% | -24% | ?
COc1ccccc1CCNC(C)CCc1ccc(O)cc1 (stereo not given) | 1% | -11% | 7% | 6%
COC(=O)c1ccccc1NC(=O)Cn1cc(Br)cn1 | -5% | 8% | 3% | 294%
CC(=O)n1cc(N(C(=O)CCl)c2ccc([N+](=O)[O-])cc2)c2ccccc21 | -24% | 22µM* | 11% | ?
COc1ccc([C@H]2CC(=O)C=C(c3cccc(Cl)c3O)C2)cc1OC | -6% | 0% | / | 22µM*
COc1ccc(N2C(=O)c3ccccc3C2=O)cc1 | -21% | -13% | 12% | -1%
Cc1ccc(CNC(=O)N2CCC(Oc3ncccc3C(=O)N3CCCCC3)C2)cc1 (stereo not given) | / | / | / | 62%
SMILES | PLK1 PBD inh | VDR inhibitor | Sfp inh | 12-LOX inh
Cc1nn2c(c1-c1ccccc1C(C)C)N(CCC(C)C)CCC2 | / | / | / | 50µM*
O=C1[C@H]2CN(Cc3ccccc3Br)C[C@H]2C(=O)N1Cc1ccc2c(c1)OCO2 | / | / | / | 11%
CCC1Sc2ccc(S(=O)(=O)CCC(=O)Nc3cccc(Br)c3)cc2NC1=O (stereo not given) | 12µM* | -28% | 11% | -24%
CCc1ccc(Cn2ncc3c(C(=O)O)cc(C)nc32)cc1 | 27µM* | -10% | / | -11%
O=S(=O)(NCc1ccccc1)c1ccc2[nH]c3c(c2c1)CCCCC3 | / | 9% | / | -13%
COc1cc(OC)cc(C(=O)NC(=S)Nc2ccc(Cl)c(C(=O)O)c2)c1 | -13% | 8% | -25% | 28µM*
O=c1cc(CN2CCOCC2)c2ccc(O)c(O)c2o1 | -10% | -17% | 45µM* | -26%
COc1cc(CNC(=O)c2cnc3c(c2)N(C(=O)CCc2ccccc2)CCC3)cc(OC)c1 | / | / | / | 9%
O=[N+]([O-])c1ccccc1/C=C/C=N/n1c(-c2cc(-c3ccccc3)n[nH]2)n[nH]c1=S | ? | -7% | 18µM* | ?
CCOc1ccc2c(c1)[nH]c(=S)n2C | 13µM* | ? | 18µM* | ?
CCOc1ccc(/C=C2\SC(=S)N(CCC(=O)O)C2=O)cc1 | -11% | 8% | 8% | 23%
CCOC(=O)C1=C[C@@H](C(C)C)N(S(=O)(=O)c2ccc(C)cc2)[C@H]1c1ccc(C(F)(F)F)cc1 | 4% | / | / | 0%
O=C(CCN1C(=O)/C(=C\c2ccccc2)SC1=S)NCCCN1CCOCC1 | -7% | -20% | -8% | -4%
CC1CCN(C(=O)CCC[C@H]2NC[C@@H]3C[C@H]2CN(Cc2ccccc2)C3)CC1 | / | / | / | 10µM*
CCOc1ccc(C2C(C(=O)c3ccc(C)o3)=C(O)C(=O)N2c2nc(C)c(C(=O)OC)s2)cc1 (stereo not given) | ? | ? | 50µM* | ?
Cc1cc(C)c2nc3s/c(=C/c4ccccc4)c(=O)n3c2c1 | / | / | 8.9µM* | /
CCN1CCN(c2ncc3c(n2)CC(c2ccc(OC)c(OC)c2)CC3=O)CC1 (stereo not given) | -7% | 0% | 0% | 0%
COc1ccc(CSC2=C(C#N)C(=O)NC3(CCCCC3)S2)cc1 | -11% | / | / | ?
COc1ccc(C(=O)NC(=S)SCC(=O)O)cc1 | 19µM* | 3% | 50µM* | -21%
O=S(=O)(Nc1nc2ccccc2nc1NC1CC1)c1ccccc1 | / | / | / | -14%
O=C(NC1CC1)c1cc(-c2ccc(O)cc2)nc2ccccc12 | / | / | / | -17%
COc1ccccc1NC(=O)CSc1nc2c(sc3ccccc32)c(=O)n1CCN(C)C | ? | 79µM* | 40µM* | ?
CN(C)c1ccc(-c2noc(-c3cc4cc(F)ccc4oc3=O)n2)cc1 | / | / | / | 57%
O=c1c(C(c2c(O)nc3n(c2=O)CCS3)c2cccc3ccccc23)c(O)nc2n1CCS2 | 30µM* | ? | -4% | 32µM*
COC(=O)c1ccc(CSc2nc3ccccc3s2)o1 | -6% | 3% | -12% | -20%
Cc1ccc(C)c(C(=O)N2CCC3(CC2)N(C)C(=O)CS3(=O)=O)c1 | / | / | / | 33%
Cc1ccc(NC(=O)c2cc3n(n2)CC(c2ccc4c(c2)OCO4)OC3)cc1Cl (stereo not given) | / | / | / | 25%
C/C(=N\OCC(=O)OCC(=O)NC(=O)c1ccccc1)c1ccc2c(c1)OCO2 | 8% | 6% | / | -7%
CCc1ccc(CN(Cc2ccco2)C(=O)c2ccc(C)cc2)cc1 | / | 0% | / | ?

From PubChem BioAssay
